# According to PubChem BioAssay:
# Active and inactive are the calls of the source. Unless noted, the rule behind the calls is not given here.
# Key:
# [1] = hESC survival regulators, cell-based (AID 493140); conditions: human embryonic stem cell survival screen; stronger effect = higher value;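 note: cells exposed to compounds for four days before counting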
# [2] = liver-stage malaria parasite growth inhibition, primary screen, cell-based, HepG2, luciferase luminescence, HepG2 viability (AID 624349; in the data active = parasite load remaining mostly below about 12%, no sharp cut-off; inactive = mostly above about 10%;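 note: 100% = mean of DMSO negative control wells on the same plate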); conditions: P. berghei liver stage in HepG2, luciferase luminescence, concentration not given here; parasite load remaining: stronger effect = lower value; viability: measured here: HepG2 viability without parasites
# [3] = tested on: Hepatitis C virus NS3 helicase; test: HCV NS3 helicase inhibitors, primary screen, biochemical, fluorescence polarization, LOPAC1280 library (AID 687035; in the data active = inhibition above about 37%); conditions: Purified HCV NS3 helicase, Cy5-dT15 ssDNA binding fluorescence polarization; stronger effect = higher value; concentration not given here
# [4] = Cy5 fluorescence quenching or enhancement artefacts, artefact control for HCV NS3 helicase inhibitor project, biochemical, LOPAC1280 (AID 687037); conditions: Cy5-DNA-NS3h complex fluorescence interference counterscreen
# [5] = kinase inhibitors against Plasmodium liver-stage infection, cell-based, known kinase inhibitor set, luminescence, hepatoma host viability (AID 624392); conditions: Plasmodium liver stage in hepatoma cells, luciferase luminescence, concentration not given here; liver cell % of control: measured here: host liver cell viability; parasite % of control: stronger effect = lower value;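 note: infected cells incubated roughly two days before readout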
compound,measurement,setting,value
O=c1cccc2n1CC1CNC[C@@H]2C1,survival,[1],9 (inactive)
same,parasite load remaining,[2],70.3% (inactive)
same,viability,[2],77.8%
C=CCN1CC[C@]23c4c5ccc(O)c4O[C@@H]2/C(=N\N=C2\CC[C@@]4(O)C6Cc7ccc(O)c8c7[C@@]4(CCN6CC=C)[C@@H]2O8)CC[C@@]3(O)C1C5,inhibition,[3],-6% (inactive)
same,fluorescence ratio (interference),[4],0.9 (inactive)
CCC(C)C1OC2(C=CC1C)CC1CC(CC=C(C)C(OC3CC(OC)C(OC4CC(OC)C(O)C(C)O4)C(C)O3)C(C)C=CC=C3COC4C(O)C(C)=CC(C(=O)O1)C34O)O2 (stereo unspecified),survival,[1],3.5 (inactive)
N#CC(C#N)=Cc1cc(O)c(O)c([N+](=O)[O-])c1,survival,[1],100 (inactive)
CC1O[C@@H](O[C@@H]2C=C3CCC4C(CC[C@]5(C)[C@@H](c6ccc(=O)oc6)CC[C@]45O)[C@@]3(C)CC2)C(O)[C@@H](O)[C@H]1O (stereo partly specified),survival,[1],2.83 (inactive)
O=C1Nc2ccc3ncsc3c2/C1=C/c1cnc[nH]1,parasite load remaining,[2],86.4% (inactive)
same,viability,[2],77.5%
CCN1C[C@]2(C)CC[C@H](OC)[C@]34C2[C@H](OC(C)=O)C2(OCO[C@@]25CC(OC)C2C[C@]3(O)C5[C@H]2OC)[C@@H]14 (stereo partly specified),survival,[1],5 (inactive)
CN[C@@H]1CC2(C)OC([C@@H]1OC)n1c3ccccc3c3c4c(c5c6ccccc6n2c5c31)C(=O)NC4 (stereo partly specified),survival,[1],0.333 (inactive)
CC1CCC2(NC1)O[C@H]1C[C@H]3[C@@H]4CC=C5C[C@@H](O)CC[C@]5(C)[C@H]4CC[C@]3(C)[C@H]1[C@@H]2C (stereo partly specified),survival,[1],4.83 (inactive)
CN1C2CCC1CC(O)C2 (stereo unspecified),survival,[1],7.58 (inactive)
same,parasite load remaining,[2],64% (inactive)
same,viability,[2],69.9%
[Cl-].[Cl][Pt].[NH2-].[NH2-].c1ccncc1,inhibition,[3],-3% (inactive)
same,fluorescence ratio (interference),[4],0.9 (inactive)
COc1ccc(C(=O)OC2C[C@H]3CC[C@@H](C2)N3C)cc1OC (stereo partly specified),survival,[1],13.3 (inactive)
same,parasite load remaining,[2],68.2% (inactive)
same,viability,[2],77.3%
C=C[C@@H]1CN2CCC1C[C@@H]2[C@H](O)c1ccnc2ccccc12 (stereo partly specified),survival,[1],3.33 (inactive)
same,parasite load remaining,[2],71% (inactive)
same,viability,[2],77.6%
CC(C)C(C(=O)OC(C#N)c1cccc(Oc2ccccc2)c1)c1ccc(Cl)cc1 (stereo unspecified),survival,[1],79 (inactive)
CN1C2CCC1CC(OC1c3ccccc3CCc3ccccc31)C2 (stereo unspecified),survival,[1],0.75 (inactive)
CCN(CC)C(=O)N[C@@H]1CC2c3cccc4[nH]cc(c34)CC2N(C)C1 (stereo partly specified),survival,[1],2.5 (inactive)
CN1C2CC(=O)CC1C(O)C2 (stereo unspecified),survival,[1],4.08 (inactive)
C=CCN1CC[C@]23c4c5ccc(O)c4O[C@H]2/C(=N\NC(=O)c2ccccc2)CC[C@@]3(O)[C@H]1C5,inhibition,[3],-6% (inactive)
same,fluorescence ratio (interference),[4],0.9 (inactive)
CCCCCCCCCCCCCCC[C@@H](O)[C@@H](N)COP(=O)(O)O,survival,[1],93.8 (inactive)
NC(N)=NOCC[C@@H](N)C(=O)O,survival,[1],14.8 (inactive)
same,parasite load remaining,[2],70.5% (inactive)
same,viability,[2],75.6%
CC[C@H]1CN2CCc3cc(OC)c(OC)cc3[C@@H]2C[C@@H]1C[C@H]1NCCc2cc(O)c(OC)cc21,survival,[1],0.333 (inactive)
same,parasite load remaining,[2],8.07% (inactive)
same,viability,[2],49.7%
O=C1NC(=O)C(=Cc2ccc(-c3ccc([N+](=O)[O-])cc3)o2)C(=O)N1,liver cell % of control,[5],98%
same,parasite % of control,[5],117% (inactive)
O=C1NC(=O)C(=Cc2ccc(-c3ccc(Cl)cc3)o2)C(=O)N1,liver cell % of control,[5],87%
same,parasite % of control,[5],167% (inactive)
O=C1NC(=O)C(=Cc2ccc(-c3ccc(S(=O)(=O)N4CCOCC4)cc3)o2)C(=O)N1,liver cell % of control,[5],98.4%
same,parasite % of control,[5],98.3% (inactive)
C[C@@H](N)[C@H](O)c1ccccc1,survival,[1],4.42 (inactive)
same,parasite load remaining,[2],62.7% (inactive)
same,viability,[2],76%
